The text below walks through data of PubChem BioAssay (EPA / NIEHS).

Activity calls are given as the source filed them. The calls were made as follows: active = hit-call score of the fitted dose curve at least 0.9, where 1 is the maximum; inactive = score below 0.9.

Read-out in this assay: X-box binding protein 1 (XBP1), XBP1 (gene 7494)
The assay is described as follows: LTEA_HepaRG_XBP1: Life Technologies and Expression Analysis (LTEA) Assay for X-box binding protein 1 (XBP1) using HepaRG (AID 2283540). Conditions: mRNA level, 48 h; actives raise or lower the signal. The protocol:
LTEA_HepaRG is a cell based, multiplexed-readout assay that uses HepaRG, a human liver cell line, with measurements taken at 48 hours after chemical dosing on a 96-well plate.LTEA_HepaRG_XBP1 is one of 102 assay component(s) measured in the LTEA HepaRG cell culture assay. It is a marker of Diseases associated with XBP1 including Major Affective Disorder 7 and Bipolar Disorder.Data from the assay component LTEA_HepaRG_XBP1 was analyzed into 1 endpoint. This assay endpoint, LTEA_HepaRG_XBP1, was analyzed with bidirectional fitting relative to DMSO as the negative control and baseline of activity. Using a type of inducible reporter, measures of mRNA induction for gain or loss-of-signal activity can be used to understand regulation of transcription factor activity. To generalize the intended target to other relatable targets, this assay endpoint is annotated to the dna binding intended target family, where the subfamily is basic leucine zipper.
A total of 1060 chemcials from the ToxCast library were tested in eight-point concentration-response experiments. Cell culture and cytotoxicity assays were conducted at Thermo Fisher Scientific's Custom Services facility (Madison, WI). A single lot of human HepaRG cells (Thermo Fisher Scientific, Frederick, MD) was used for the cell culture experiments. 96-well format collagen type I coated plates of human HepaRG cells were prepared using established methods. Briefly, cryopreserved HepaRG cells were thawed, plated at a density of approximately 100,000 cells/well in HepaRG Thaw, Plate, and General Purpose media (HPRG770, Thermo Fisher Scientific), and incubated for 48 hours. 0.5% DMSO was selected as vehicle control to balance the requisite need of DMSO in HepaRG cultures to maintain differentiation (for example, baseline metabolism, proportions of hepatocytes vs. cholangiocytes), while enabling further hepatic receptor pathway activation (for example, PXR and CAR) in response to chemical exposure. 48 hours after plating, the culture medium was replaced with HepaRG Serum-Free Incudtion Media. Cells were exposed to each test chemical in duplicate and maintained in CO2 incubators for another 48 hours. Chemical plates were thawed to room temperature and 200x concentrations of treatment groups were prepared. 8-point conentration-reponse curves were made with the highest exposure at 100 uM, followed by half-log dilutions, all in 0.5% DMSO. Each test plate contained variouse controls, induction positive controls (1mM phenobarbital), cytotoxicity positive controls ([…] aflatoxin B1), vehicle controls (0.5% DMSO), and total lysis controls (0.5% DMSO). Cell morphology images were taken using an Essen IncuCyte FLR automated microscope, with six 96-well plates imaged in about 24 minutes. Images were captured and exported and JPEG files. Spent culture media was transfered to black-well plates for the LDH assay, and remaining media was sorted at -80 C for later use. Cells were treated with RLT buffer and frozen until shipped for gene expression analysis. Total RNA was isolated from the cell suspension in 75 uL of Buffer RLT (Qiagen, Germantown, MD 20874) by Quintiles/Expression Analysis (Durham, NC) using a custom isolation procedure. Total RNA from each plate well was transferred to a preamplification plate. Fluidigm's 96.96 Dynamic ArrayTM (Fluidigm, Amsterdam, the Netherlands) technology was used for gene expression analyses by quantitative reverse transcription polymerase chain reaction (qRT-PCR, performed by Quintiles/Expression Analysis, Durham, NC)89. Standard TaqManTM Assays (Applied Biosystems/ThermoFisher Scientific, Foster City, CA) were used to assess the expression of 93 genes selected based on their selectivity and sensitivity to important hepatic receptors known to be modulated by environmental chemicals; importance in human hepatocyte functionality; and hepatotoxicity. […]
Turning to `Nn1cnnc1`, the outcome was inactive.

For the compound `CC(C)(c1ccccc1)c1ccc(O)cc1`, the outcome was inactive.

For `O=NN(c1ccccc1)c1ccccc1`, the compound was classed as inactive.

Take `CCOC(=O)C(O)(c1ccc(Cl)cc1)c1ccc(Cl)cc1`: the call was inactive.

As to `C[C@]12CCC(=O)C=C1CC[C@@H]1[C@@H]2CC[C@@]2(C)[C@H]1CC[C@]2(C)O`, the compound was called inactive.

Consider `Oc1ccc(Cl)cc1Cl`, for which the call was inactive.

For the compound `c1ccc(-c2ccccc2)cc1`, the call was inactive.

In the case of `Clc1ccc(C(Cl)(Cl)Cl)cc1`, the result was inactive.

As for `Cc1ccc(O)c(C)c1`, the result was inactive.

`Cc1cc(O)ccc1Cl`: the result was inactive.

Take `O=C(N[C@H]1CN2CCC1CC2)c1cc2ccoc2cn1`: the result was inactive.

With `Cc1ccccc1O`, the compound was called inactive.

Consider `O=C(O)C(F)(F)C(F)(F)C(F)(F)C(F)(F)C(F)(F)C(F)(F)C(F)(F)C(F)(F)F`, for which the compound was classed as inactive.

For `O=C(NC(=O)c1cc(F)c(F)cc1Cl)Nc1cc(F)ccc1N1CCC(C(=O)O)CC1`, the compound was called inactive.

On to `CC1=C2C[C@H]3[C@@H](CC=C4C[C@@H](O)CC[C@@]43C)[C@@H]2CC[C@]12O[C@@H]1C[C@H](C)CN[C@H]1[C@H]2C`, for which the AC50 was 25 µM (active).

Turning to `CCCCCCCCOC(=O)c1ccccc1C(=O)OCCCCCCCC`, the call was inactive.

In the case of `Nc1ccc(-c2ccc(N)cc2)cc1`, the outcome was inactive.

As for `CCCCCCCCCC[N+](C)(C)CCCCCCCCCC`, the compound was classed as inactive.

With `CN(C)c1nc(=O)n(C2CCCCC2)c(=O)n1C`, the result was inactive.

Turning to `c1cc2ccc3cccc4ccc(c1)c2c34`, the compound was called inactive.

Regarding `Cc1cccc([N+](=O)[O-])c1`, the compound was called inactive.

Turning to `Cc1cc(-c2ccc(N)c(C)c2)ccc1N`, the outcome was inactive.

Turning to `Oc1c(Cl)c(Cl)c(Cl)c(Cl)c1Cl`, the AC50 was 6.22 µM (active).

`CCC(=O)O[C@H]1CC[C@H]2[C@@H]3CCC4=CC(=O)CC[C@]4(C)[C@H]3CC[C@]12C`: the result was inactive.

As to `CC(c1ccc(O)cc1)(c1ccc(O)cc1)c1ccc(O)cc1`, the compound was called inactive.

`CCCCCCCCCc1ccc(O)cc1`: the call was inactive.

As for `O=C(O)C(F)(F)C(F)(F)C(F)(F)C(F)(F)C(F)(F)C(F)(F)C(F)(F)C(F)(F)C(F)(F)F`, the result was inactive.

For `C[C@]12CCC(=O)C=C1CC[C@@H]1[C@@H]2CC[C@]2(C)C(=O)CC[C@@H]12`, the call was inactive.

For the compound `COc1ccc(O)c(C(C)(C)C)c1`, the compound was classed as inactive.

On to `CC#Cc1cc(C)nc(Nc2ccccc2)n1`, for which the compound was classed as inactive.

Take `ClC1=C(Cl)[C@]2(Cl)[C@@H]3[C@H]4C[C@H]([C@@H]5O[C@H]45)[C@@H]3[C@@]1(Cl)C2(Cl)Cl`: the compound was classed as inactive.

For `C1CC2OC2CC1C1CO1` (stereo not given), the result was inactive.

Regarding `ClC1=C(Cl)[C@]2(Cl)[C@@H]3[C@@H](Cl)[C@H]4O[C@H]4[C@@H]3C1(Cl)C2(Cl)Cl`, the compound was called inactive.

In the case of `CC(C)C(=O)OCC(C)(C)C(OC(=O)C(C)C)C(C)C` (stereo not given), the compound was classed as inactive.

For the compound `CN(C)CCO`, the compound was classed as inactive.

On to `Cc1cc2c3c(c1)C(c1ccccc1)=N[C@@H](NC(=O)c1ccncc1)C(=O)N3CC2`, for which the outcome was inactive.

`Cc1ccccc1CO[C@@H]1C[C@@]2(C(C)C)CC[C@]1(C)O2`: the compound was classed as inactive.

In the case of `CCOP(=S)(OCC)SCSC(C)(C)C`, the result was inactive.

For the compound `CC(C)(O)C(=O)Nc1ccc([N+](=O)[O-])c(C(F)(F)F)c1`, the AC50 is 0.0212 µM (active).

For `C=CC(N)=O`, the compound was classed as inactive.
